From the supplement of paper PMC10105736 come the findings set out here.

Assay in all cases: MAPPIT interaction score (arbitrary units); higher = stronger binary interaction signal, active = hit call of the paper
One assay has as its target C15. The settings on record: MAPPIT configuration: N-N.
For another assay, the target named is CG8813. The note with it: MAPPIT configuration: N-N; pair source set: Lit-BS-16.
The next assay has as its target Lamtor3. The note with it: MAPPIT configuration: N-N; pair source set: Curagen_high_conf.
Another assay deals with Nplp1. The note with it: MAPPIT configuration: N-N; pair source set: Curagen_low_conf.
The target in a further assay is Rm62. The settings on record: MAPPIT configuration: N-N; pair source set: Curagen_low_conf.
A further assay concerns the target Traf-like. The settings on record: MAPPIT configuration: N-N; pair source set: Curagen_low_conf.
Another assay addresses row. The settings on record: MAPPIT configuration: N-N; pair source set: Curagen_low_conf.
In a further assay the target is Blos2. The note with it: MAPPIT configuration: N-N; pair source set: Curagen_low_conf.
A further assay addresses Bro. The note with it: MAPPIT configuration: N-N; pair source set: screen_2.
A further assay deals with CAP. The settings on record: MAPPIT configuration: N-N; pair source set: Lit-BM-16.
The next assay concerns the target Fkbp12. The note with it: MAPPIT configuration: N-N; pair source set: Curagen_low_conf.
For the next assay, the target named is ND-75. The settings on record: MAPPIT configuration: N-N; pair source set: Curagen_low_conf.
A further assay concerns the target Pax. The note with it: MAPPIT configuration: N-N; pair source set: screen_2.
A further assay has as its target CG5050. The settings on record: MAPPIT configuration: N-N; pair source set: Curagen_high_conf.
The target of another assay is rdx. The settings on record: MAPPIT configuration: N-N; pair source set: Curagen_high_conf.
A further assay concerns the target Blos1. The settings on record: MAPPIT configuration: N-N; pair source set: Finley_Y2H.
The target in the next assay is Tm1. The note with it: MAPPIT configuration: N-N; pair source set: screen_2.
A further assay concerns the target mldr. The note with it: MAPPIT configuration: N-N; pair source set: Finley_Y2H.
In the next assay the target is Bx. The settings on record: MAPPIT configuration: N-N; pair source set: screen_2.
The target of a further assay is CG5618. The note with it: MAPPIT configuration: N-N; pair source set: Curagen_low_conf.
The target of a further assay is Lim1. The settings on record: MAPPIT configuration: N-N; pair source set: Curagen_high_conf.

Unmarked numbers belong to inactive results.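 How the source made its calls: active = MAPPIT score above the 99th percentile of random reference set scores in the same batch; inactive = at or below it.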
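Further: HEK293T cells with Epo stimulation, STAT-responsive firefly luciferase reporter, fold induction versus unstimulated cells divided by the larger fold induction of two negative controls lacking either bait or prey.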

B1: Rm62 (protein)
chain: MLKLVQYIAPRVGGATPRPTACGWGNLLLISPRSGASSEKCITQRRHFLFSSASSSGTFASSSSLCTEQRQQFHGSRRNRETILFPSTYSSLQAQSQRAFRDSSKPDSDDYVDSIPKAEQRTRTRKSLFNDPDERTEEIKIEGVMAPHDRDFGHSGRGGRGGDRGGDDRRGGGGGGNRFGGGGGGGDYHGIRNGRVEKRRDDRGGGNRFGGGGGFGDRRGGGGGGSQDLPMRPVDFSNLAPFKKNFYQEHPNVANRSPYEVQRYREEQEITVRGQVPNPIQDFSEVHLPDYVMKEIRRQGYKAPTAIQAQGWPIAMSGSNFVGIAKTGSGKTLGYILPAIVHINNQQPLQRGDGPIALVLAPTRELAQQIQQVATEFGSSSYVRNTCVFGGAPKGGQMRDLQRGCEIVIATPGRLIDFLSAGSTNLKRCTYLVLDEADRMLDMGFEPQIRKIVSQIRPDRQTLMWSATWPKEVKQLAEDFLGNYIQINIGSLELSANHNIRQVVDVCDEFSKEEKLKTLLSDIYDTSESPGKIIIFVETKRRVDNLVRFIRSFGVRCGAIHGDKSQSERDFVLREFRSGKSNILVATDVAARGLDVDGIKYVINFDYPQNSEDYIHRIGRTGRSNTKGTSFAFFTKNNAKQAKALVDVLREANQEINPALENLARNSRYDGGGGRSRYGGGGGGGRFGGGGFKKGSLSNGRGFGGGGGGGGEGRHSRFD
With B1, the MAPPIT interaction score in the assay with C15 (pair source set: Curagen_low_conf) is -0.475; with C15 (pair source set: Finley_Y2H), 0.053; in the assay with CG8813, -0.848; with Lamtor3, 0.248; with Nplp1 it was -0.193; with Rm62, -0.712. The MAPPIT interaction score with Traf-like was 0.928; in the assay with row, 0.558.

B2: drk (protein)
chain: MEAIAKHDFSATADDELSFRKTQILKILNMEDDSNWYRAELDGKEGLIPSNYIEMKNHDWYYGRITRADAEKLLSNKHEGAFLIRISESSPGDFSLSVKCPDGVQHFKVLRDAQSKFFLWVVKFNSLNELVEYHRTASVSRSQDVKLRDMIPEEMLVQALYDFVPQESGELDFRRGDVITVTDRSDENWWNGEIGNRKGIFPATYVTPYHS
As for B2, the MAPPIT interaction score with Blos2 is 0.473.

B3: run (protein)
chain: MHLPAGPTMVANNTQVLAAAAAAAAAAAAAVAQGPGPQQSSNATTASAIAINPAQSLANTSTHSASSTGSSTPDLSTNNTSSSSNATTSPQNSAKMPSSMTDMFASLHEMLQEYHGELAQTGSPSILCSALPNHWRSNKSLPGAFKVIALDDVPDGTLVSIKCGNDENYCGELRNCTTTMKNQVAKFNDLRFVGRSGRGKSFTLTITIATYPVQIASYSKAIKVTVDGPREPRSKQSYGYPHPGAFNPFMLNPAWLDAAYMTYGYADYFRHQAAAQAAQVHHPALAKSSASSVSPNPNPSVATSSSSAVQPSEYPHPAAAVAAAAGQPAAMMPSPPGAAPATPYAIPQFPFNHVAAAAAAKAATPHAFHPYNFAAAAGLRARNAALHHQSEPVHVSPASSRPSSSSPTQQHVLLKLNTSIETSSIHEQSASDGDSDDEQIDVVKSEFDLDKSLDVAPLRMRCDLKAPSAMKPLYHESGPGAVANSRQPSPETTTKIKSAAVQQKTVWRPY
For the molecule B3, in the assay with Bro, the MAPPIT interaction score was 3.14 (active).

B4: Vinc (protein)
chain: MPVFHTKTIESILDPVAQQVSRLVILHEEAEDGNAMPDLSRPVQVVSAAVANLVKVGRDTINSSDDKILRQDMPSALHRVEGASQLLEEASDMLRSDPYSGPARKKLIEGSRGILQGTSSLLLCFDESEVRKIIQECKRVLDYLAVAEVINTMEQLVQFLKDLSPCLSKVHREVGAREKELTHQVHSEILVRCLEQVKTLAPILICSMKVYIHIVEQQGRGAEEAAENRNYLAARMSDELQEIIRVLQLTTYDEDTSELDNLTVLKKLSNAISNKMEQANEWLSNPYALRGGVGEKALRQVIDNATEISERCLPQDSYPIRKLADEVTAMANTLCELRQEGKGQSPQAESLVRGIRDRMGELKSLVHQAVLGVDKAGVQQTAHTIQGRLEQAVKWLQHPEINDGGLGERAINLIVEEGRKVAEGCPGHQKAEIQQLCDEVERLKRQAAGSGPAAKQAAKQLTQKLYELKAAIQNALVNRIVQDFMDVSTPLKQFTEAVLQPEGTPGREQNFNQKSNNLQAFSDRASKTSRMVAAGGACGNKKIAEILLSSAAQVDSLTPQLISAGRIRMNYPGSKAADEHLQNLKQQYADTVLRMRTLCDQATDPADFIKTSEEHMQVYAKLCEDAIHARQPQKMVDNTSNIARLINRVLLVAKQEADNSEDPVFTERLNAAANRLERSLPAMVGDAKLVATNIADPAAAAAWKNSFQRLLGDVREVRDAIAPPQPPPLPTSLPPPIPELSALHLSNQNAERAPPRPPLPREGLAPVRPPPPETDDEDEGVFRTMPHANQPILIAARGLHQEVRQWSSKDNEIIAAAKRMAILMARLSELVLSDSRGSKRELIATAKKIAEASEDVTRLAKELARQCTDRRIRTNLLQVCERIPTIGTQLKILSTVKATMLGAQGSDEDREATEMLVGNAQNLMQSVKETVRAAEGASIKIRSDQTSNRLQWVRRQPWYQY
For B4, the MAPPIT interaction score with CAP is 2.34; with Fkbp12, 0.498; with ND-75, -0.456; with Pax, 5.44 (active).

B5: Polr3F (protein)
chain: MATEVSQLLLAVVQGIPAGATNDDLTKALPDVPAATRVEALNILLQEGGIEILKKGEKLVYRAKDPEKKSALPKDADNEEKVVYGIVEEGGNKGIWIRDIRMKSNLNMIQLNKILKNLETKKLIKAVKSVNASKKKVYMLYNLEPDLSITGGAWYQDQDFEVEFVDVLNQQCLRFLQMKRDSAEKKREGPLAFKQMSCCTVNEVQKFISDLGISKVNLAEADLETILKTVVYDGNAERVRQQDGSFVYRAVNAPLPPTGLVQMPCGICPVIKNCSNCGDVTAITCEYMRDWLD
As for B5, the MAPPIT interaction score in the assay with C15 (pair source set: Lit-BS-16) is 0.0584; with CG5050 it was 0.169; with rdx, -0.105.

B6: Blos2 (protein)
chain: MDKPTTSAAAAAAQDSNLLPDSPQHGPTLSSASSFEALTRHDPNLSRLATKMFNKTEEYITHELNAPLEDYKLLEEMNKATIAKYKDMRQIAENLNTSTSELSLKFQQLAPMMQQIDEISDTVDKLEAAAYKLDAYSIALENRVKCVLQRKSGGGQVAQ
With B6, the MAPPIT interaction score with Blos1 is 2.29; in the assay with Tm1, 1.6; with mldr, 0.813.

B7: Chi (protein)
chain: MSWQDYVDNQLLASQCVTKACIAGHDGNIWAQSSGFEVTKEELSKLISGFDQQDGLTSNGVTLAGQRYIYLSGTDRVVRAKLGRSGVHCMKTTQAVIVSIYEDPVQPQQAASVVEKLGDYLITCGY
For the molecule B7, the MAPPIT interaction score with Bx was 6.14 (active); with CG5618, 0.207; with Lim1 it was 1.91.
